Here are results for 37 molecules from PubChem BioAssay (Tox21).

“And” between values parts separate entries of the source, which are not always exact repeats. Identical values can stand only once. Inconclusive results are not listed. Where a call stands in place of a potency, no number is given. The source holds several records for some structures; these can differ, active in one and inactive in another. The source made the active and inactive calls. Unless noted, the call rests on the fitted dose curve.

The first test can be described thus: qHTS assay for small molecule agonists of the p53 signaling pathway - cell viability (AID 651633). Further: nearly all actives have a fitted effect of over 30% in size. Further: potency means the concentration at half of the fitted maximal effect.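 On activity change, negative = cytotoxicity: p53RE-bla HCT reporter cells with a stable beta-lactamase p53 reporter.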 Conditions: p53RE-bla HCT-116 viability, ATP luminescence, 16 h; series mostly up to 83.3 µM. In outline: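 p53RE-bla cells, seeded at 4,000 per well and rested 5 h at 37 C/5% CO2, received compounds in DMSO for 16 h at 37 C. CellTiter-Glo was then added, and luminescence was read after 30 min at room temperature to gauge cytotoxicity.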
On to `CC(=O)c1ccc2c(c1)N(CCCN(C)C)c1ccccc1S2`, for which the Potency entry is “inactive”.

`CN(C)c1ccc(C(c2ccccc2)c2ccc(N(C)C)cc2)cc1`: the Potency result was “inactive”.

In the case of `Cc1oc2c(NC(=O)c3c(Cl)cccc3Cl)cccc2c1C(C)(C)O`, the Potency result is “inactive”.

As to `O=S(c1cc(Cl)cc(Cl)c1O)c1cc(Cl)cc(Cl)c1O`, the Potency was 3.35 µM (active).

Consider `OCc1cc(C(O)CNCCCCCCOCCCCc2ccccc2)ccc1O` (stereo unspecified), for which the Potency entry is “inactive and 26.6 µM (active)”.

In the case of `CC(C)OC(=O)C(C)N(C(=O)c1ccccc1)c1ccc(F)c(Cl)c1` (stereo unspecified), the Potency result was “inactive”.

As for `CC1(c2ccccc2)OC(C(=O)O)=CC1=O` (stereo unspecified), the Potency result was “inactive”.

With `CCCCCC[C@@H](O)C/C=C\CCCCCCCC(=O)OC`, the Potency result is “inactive”.

With `CNCCCN1c2ccccc2CCc2ccccc21`, the Potency entry was “inactive”.

For the molecule `C#CCN(C)CCCOc1ccc(Cl)cc1Cl`, the Potency entry is “inactive”.

A short description of the next test: qHTS assay for small molecules that induce genotoxicity in human embryonic kidney cells expressing luciferase-tagged ATAD5 - cell viability (AID 651634). Further: nearly all actives have a fitted effect of over 25% in size. Conditions: HEK293T ATAD5-luc cells viability, CellTiter-Fluor, 15.5 h; series mostly up to 83.3 µM. A digest of the protocol:
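Fluorescence from CellTiter-Fluor, reporting protease activity within live cells, served as the viability read-out. HEK293T cells carrying luciferase-tagged ATAD5 had been treated with compound for 15.5 hr at 37C.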
In general terms: In qHTS, concentration-response curves come from the screen itself.
For `O=C1c2ccccc2S(=O)(=O)N1CCCCN1CCN(c2ncccn2)CC1`, the Potency entry is “inactive”.

With `C=CC1CC2C=CC1C2` (stereo unspecified), the Potency result was “inactive”.

As to `ClCCOCCOCCCl`, the Potency entry is “inactive”.

For the molecule `Nc1cccc([N+](=O)[O-])c1`, the Potency result was “inactive”.

As for `O=C(NCCO[N+](=O)[O-])c1cccnc1`, the Potency entry was “inactive”.

Regarding `O=CC1CC=CCC1` (stereo unspecified), the Potency result was “inactive”.

As to `CCCCC(CC)COC(=O)CCCCCCCCC(=O)OCC(CC)CCCC` (stereo unspecified), the Potency result was “inactive”.

Consider `O=C(O)c1ccco1`, for which the Potency result is “inactive”.

In the case of `C=CCOC(=O)CCC1CCCCC1`, the Potency result was “inactive”.

Take `O=C(O)CNCC(=O)O`: the activity, negative = cytotoxicity is 24.8% [at 8.08 µM] (inactive).

As for `CC(=O)NO`, the Potency entry is “inactive”.

In the case of `Nc1ccccc1S(=O)(=O)c1ccccc1`, the Potency result is “inactive”.

As to `NCc1ccccc1Sc1ccccc1CO`, the Potency result is “inactive”.

Regarding `CCOCC(O)COc1ccc(NC(=O)CC[S+](C)C)cc1` (stereo unspecified), the Potency entry was “inactive”.

Regarding `NCC(=O)CCC(=O)O`, the Potency entry is “inactive”.

In the case of `C[N+](C)(C)CCOC(=O)CCC(=O)OCC[N+](C)(C)C`, the Potency result is “inactive”.

As for `NC(=O)C(c1ccccc1)(c1ccccc1)[C@@H]1CCN(CCc2ccc3c(c2)CCO3)C1`, the Potency result was “inactive”.

As to `C=C(C)C(=O)OCCOCC`, the Potency entry is “inactive”.

As to `Cn1c(=O)cc(Oc2ccc(F)cc2F)c2cnc(NCC(C)(C)O)nc21`, the Potency entry was “inactive”.

For the molecule `C/C(=C(\CCOP(=O)(O)O)SC(=O)c1ccccc1)N(C=O)Cc1cnc(C)nc1N`, the Potency entry is “inactive”.

As for `c1ccc(C(O[C@H]2CCCN(CCc3ccc4c(c3)OCO4)C2)c2ccccc2)cc1`, the Potency entry was “inactive”.

Consider `CCCCC(CC)COC(=O)COc1ccc(Cl)cc1Cl` (stereo unspecified), for which the Potency entry was “inactive”.

Take `CC(=O)OC[C@H]1O[C@@H](n2ncc(=O)[nH]c2=O)[C@H](OC(C)=O)[C@@H]1OC(C)=O`: the Potency entry was “inactive”.

As for `COc1cc(C(=O)OCCCN2CCCN(CCCOC(=O)c3cc(OC)c(OC)c(OC)c3)CC2)cc(OC)c1OC`, the Potency result was “inactive”.

Another test is described as follows: qHTS assay for small molecule disruptors of the mitochondrial membrane potential - cell viability (AID 720634).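 Further: human HepG2 liver cancer cells; nearly all actives have a fitted effect of over 20% in size.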 Conditions: HepG2 viability, ATP luminescence (CellTiter-Glo), 1 h; series mostly up to 83.2 µM. In outline:
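Cells: HepG2, 2,000/well, attached overnight. Compound 1 hr, 37 C/5% CO2. +m-MPI dye, +CellTiter-Glo 30 min RT. Readout: luminescence (ATP).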
Consider `O=C1c2ccccc2S(=O)(=O)N1CCCCN1CCN(c2ncccn2)CC1`, for which the Potency result is “inactive”.

Turning to `C=CC1CC2C=CC1C2` (stereo unspecified), the Potency entry is “inactive”.

In the case of `O=C(NCCO[N+](=O)[O-])c1cccnc1`, the Potency result was “inactive”.

For `O=CC1CC=CCC1` (stereo unspecified), the Potency result is “inactive”.

In the case of `CCCCC(CC)COC(=O)CCCCCCCCC(=O)OCC(CC)CCCC` (stereo unspecified), the Potency result is “inactive”.

Turning to `C=CCOC(=O)CCC1CCCCC1`, the Potency entry is “inactive”.

Consider `O=C(O)CNCC(=O)O`, for which the activity change, negative = cytotoxicity was -5.3% [at 8.08 µM] (inactive).

Consider `CC(=O)NO`, for which the Potency entry was “inactive”.

With `Nc1ccccc1S(=O)(=O)c1ccccc1`, the Potency result was “inactive”.

Regarding `NCc1ccccc1Sc1ccccc1CO`, the Potency result was “inactive”.

For the molecule `CCOCC(O)COc1ccc(NC(=O)CC[S+](C)C)cc1` (stereo unspecified), the Potency result was “inactive”.

In the case of `NCC(=O)CCC(=O)O`, the Potency result was “inactive”.

Consider `C[N+](C)(C)CCOC(=O)CCC(=O)OCC[N+](C)(C)C`, for which the Potency result is “inactive”.

For `C=C(C)C(=O)OCCOCC`, the Potency entry is “inactive”.

On to `C/C(=C(\CCOP(=O)(O)O)SC(=O)c1ccccc1)N(C=O)Cc1cnc(C)nc1N`, for which the Potency entry was “inactive”.

Consider `c1ccc(C(O[C@H]2CCCN(CCc3ccc4c(c3)OCO4)C2)c2ccccc2)cc1`, for which the Potency result is “inactive”.

`COc1ccc(C(=O)N2CCN(CC(=O)N3CCOCC3)CC2)cc1`: the Potency result was “inactive”.

Regarding `C/C=C/C(=O)CC`, the activity change, negative = cytotoxicity was 4.97% [at 17.9 µM] (inactive).

On to `COc1ccc(S(=O)(=O)N2C(=O)[C@@](c3ccccc3OC)(N3C[C@H](O)C[C@H]3C(=O)N(C)C)c3cc(Cl)ccc32)c(OC)c1`, for which the Potency entry is “inactive”.

For the molecule `CCCCC(CC)COC(=O)COc1ccc(Cl)cc1Cl` (stereo unspecified), the Potency result is “inactive”.

`CC(=O)OC[C@H]1O[C@@H](n2ncc(=O)[nH]c2=O)[C@H](OC(C)=O)[C@@H]1OC(C)=O`: the Potency result was “inactive”.

Consider `COc1cc(C(=O)OCCCN2CCCN(CCCOC(=O)c3cc(OC)c(OC)c(OC)c3)CC2)cc(OC)c1OC`, for which the Potency result was “inactive”.

The next test is described as follows: qHTS assay for small molecule disruptors of the mitochondrial membrane potential (AID 720635; active means well fitted inhibition curve with a large enough effect in the signal ratio in the repeat runs; the % refers to the signal ratio). The conditions noted are these: HepG2 mitochondrial membrane potential, Mito-MPS dye ratio; series mostly up to 83.2 µM. A digest of the protocol: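 HepG2 cells (2,000/well) attached overnight at 37C, then took compound for 1 hr at 37C, 5% CO2. Mito-MPS dye was added for 30 min; fluorescence was read at 490/535 nm (monomers) and 540/590 nm (aggregates).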
Take `O=C1c2ccccc2S(=O)(=O)N1CCCCN1CCN(c2ncccn2)CC1`: the Potency result was “inactive”.

Turning to `O=C(NCCO[N+](=O)[O-])c1cccnc1`, the Potency entry is “inactive”.

In the case of `O=CC1CC=CCC1` (stereo unspecified), the Potency result is “inactive”.

Take `CCCCC(CC)COC(=O)CCCCCCCCC(=O)OCC(CC)CCCC` (stereo unspecified): the Potency result is “inactive”.

Regarding `O=C(O)c1ccco1`, the Potency entry was “inactive”.

`C=CCOC(=O)CCC1CCCCC1`: the Potency result was “inactive”.

Regarding `O=C(O)CNCC(=O)O`, the ratio activity, negative = MMP loss was 15% [at 8.08 µM] (inactive).

Regarding `NCc1ccccc1Sc1ccccc1CO`, the Potency entry is “inactive”.

As to `C[N+](C)(C)CCOC(=O)CCC(=O)OCC[N+](C)(C)C`, the Potency entry was “inactive”.

Consider `C/C(=C(\CCOP(=O)(O)O)SC(=O)c1ccccc1)N(C=O)Cc1cnc(C)nc1N`, for which the Potency result is “inactive”.

For `COc1ccc(C(=O)N2CCN(CC(=O)N3CCOCC3)CC2)cc1`, the Potency result was “inactive”.

Take `C/C=C/C(=O)CC`: the ratio activity, negative = MMP loss is 2.87% [at 17.9 µM] (inactive).

For `COc1ccc(S(=O)(=O)N2C(=O)[C@@](c3ccccc3OC)(N3C[C@H](O)C[C@H]3C(=O)N(C)C)c3cc(Cl)ccc32)c(OC)c1`, the Potency result is “inactive”.

With `CCCCC(CC)COC(=O)COc1ccc(Cl)cc1Cl` (stereo unspecified), the Potency result is “inactive”.

As to `CC(=O)OC[C@H]1O[C@@H](n2ncc(=O)[nH]c2=O)[C@H](OC(C)=O)[C@@H]1OC(C)=O`, the Potency result was “inactive”.
